# Source: the supplement of paper PMC6555819
# Columns and labels:
# Assay in all cases: PBM binding z-score (relative to random genomic background probes); higher = stronger binding; sequences stand for … in GC…GCGATTGACAGCGTAGAATGAAGG
# [1] = tested on: FXR:RXRa (NR concentration 270 nM, RXRa partner concentration 90 nM)
# In short: (§1)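 Each nuclear receptor dimer, without ligand, was incubated for 1 h on custom Agilent 4×180K protein-binding microarrays. Binding was detected with antibodies against each partner (one per run), and scanned fluorescence was regression-normalized. The binding z-scores are referenced to random human genomic background probes.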
# [2] = tested on: LXRa:RXRa (NR concentration 270 nM, RXRa partner concentration 90 nM)
# In short: as §1
# [3] = tested on: LXRa homodimer (NR concentration 270 nM)
# In short: as §1
# [4] = tested on: LXRb:RXRa (NR concentration 270 nM, RXRa partner concentration 90 nM)
# In short: as §1
# [5] = tested on: LXRb homodimer (NR concentration 270 nM)
# In short: as §1
# [6] = tested on: PPARa:RXRa (NR concentration 270 nM, RXRa partner concentration 90 nM)
# In short: as §1
# [7] = tested on: PPARg:RXRa (NR concentration 180 nM, RXRa partner concentration 90 nM)
# In short: as §1
# [8] = tested on: PPARg:RXRa 270nM:90nM, anti-RXR (NR concentration 270 nM, RXRa partner concentration 90 nM)
# In short: as §1
# [9] = tested on: PPARg:RXRa 30nM:10nM, anti-RXR (NR concentration 30 nM, RXRa partner concentration 10 nM)
# In short: as §1
# [10] = tested on: PPARg:RXRa 90nM:30nM, anti-RXR (NR concentration 90 nM, RXRa partner concentration 30 nM)
# In short: as §1
# [11] = tested on: PPARg:RXRa DBDmut IVT, anti-RXR (DBD mutation: RXRa K156A/R161A, NR concentration 270 nM, RXRa partner concentration 90 nM)
# In short: as §1
# [12] = tested on: PPARg:RXRa IVT, anti-PPARg (NR concentration 270 nM, RXRa partner concentration 90 nM)
# In short: as §1
# [13] = tested on: PPARg DBDmut:RXRa IVT, anti-PPARg (DBD mutation: PPARg1 K132A/R137A, NR concentration 270 nM, RXRa partner concentration 90 nM)
# In short: as §1
# [14] = tested on: PPARg DBDmut IVT, anti-PPARg (DBD mutation: PPARg1 K132A/R137A, NR concentration 270 nM)
# In short: as §1
# [15] = tested on: PPARg homodimer (NR concentration 180 nM)
# In short: as §1
# [16] = tested on: PXR:RXRa (NR concentration 270 nM, RXRa partner concentration 90 nM)
# In short: as §1
# [17] = tested on: PXR homodimer (NR concentration 270 nM)
# In short: as §1
# [18] = tested on: RARa:RXR (NR concentration 270 nM, RXRa partner concentration 90 nM)
# In short: as §1
# [19] = tested on: RARa homodimer (NR concentration 270 nM)
# In short: as §1
Sequence,PBM binding z-score [1],PBM binding z-score [2],PBM binding z-score [3],PBM binding z-score [4],PBM binding z-score [5],PBM binding z-score [6],PBM binding z-score [7],PBM binding z-score [8],PBM binding z-score [9],PBM binding z-score [10],PBM binding z-score [11],PBM binding z-score [12],PBM binding z-score [13],PBM binding z-score [14],PBM binding z-score [15],PBM binding z-score [16],PBM binding z-score [17],PBM binding z-score [18],PBM binding z-score [19]
CCTACTGGGCCAAAGGTCCTTGATTCCAATGCTC,-0.0555,-0.225,-0.404,0.0817,-0.832,3.84,8.78,8.68,8.07,8.91,5.03,5.07,-0.487,-1.06,0.826,-0.225,-0.792,0.089,-0.831
CATACAGGGTCCGCTAGGCCAGAGTAGGGACGGC,-0.192,-0.435,-0.418,-0.869,-0.218,-1.11,0.155,-0.418,-0.876,-0.844,-1.42,-0.128,0.386,-0.456,-0.436,-0.819,-0.353,-0.535,-0.0023
CGAACTAGCTCAAGGACAGTGAATCTCCGCACGC,0.148,-0.503,0.172,-0.398,-0.571,-0.568,0.277,-0.53,-0.374,-0.661,0.26,-0.559,-0.68,-0.183,-0.00792,-0.255,-0.354,-0.192,-0.143
GATACAGAGTCAGCTAGAGGCCAGAGTATGGAAA,-0.527,-0.699,-0.703,-0.919,-1.16,-0.619,0.312,-0.242,-0.296,-0.352,-0.664,-0.657,-0.407,-0.534,-0.64,-0.537,-0.489,-0.487,-0.438
CGTCAAAGTTCAAGTTAACGTAACAGAAAGCAGC,7.26,6.56,4.75,4.33,2.63,5.3,5.08,5.71,2.68,4.8,0.502,2.16,0.474,0.736,3.88,4.92,4.14,3.96,2.01
CTCGAAAGGTCGGTTGAGGTGACTATACGGATAA,3.63,1.84,-0.14,1.58,0.0463,2.63,0.621,1.11,0.252,0.639,0.163,1.15,0.145,0.106,0.89,3.61,0.00293,2.11,0.415
GCTGCTAGGTCAGGTTGGTCGGCTAACGGGTACG,1.01,0.53,-0.245,0.0524,-0.665,1.04,0.113,0.773,-0.581,0.235,2.56,1.97,-0.279,-0.788,0.576,-0.127,-0.593,0.317,-0.865
TAGCCTAGGTCAGATCGGGCGAGTATACGCTATA,1.73,1.03,-0.449,0.569,-0.387,1.58,0.654,1.08,-0.174,0.958,0.488,1.31,-0.335,-0.507,0.138,0.314,-0.678,0.971,-1.26
CGTCAAAGTTCTAGGTAACGTAACAGAAAGCAGC,-0.164,-0.199,0.179,0.0595,-0.169,0.259,0.641,0.228,-0.178,0.017,1.41,1.83,0.454,0.457,0.283,-0.00995,-0.093,0.103,0.866
GCTGCTAGGTCAGGATGGTCAGCTAACGGGTACG,0.825,0.646,-0.251,0.268,-0.621,1.6,0.968,1.04,-0.242,0.479,2.74,3.02,-0.328,-0.66,0.599,0.108,-0.722,0.555,-0.167
CTCGAAAGGTCGGTTGAGGTGAGTAAACGGATAA,2.7,1.73,-0.0936,1.39,-0.228,2.84,0.202,1.25,0.048,0.00835,-0.271,0.901,0.0903,-0.255,0.98,3,0.167,2.19,0.141
CCTACTGGGCGAAGGTCATTGATCAGTCAAAGCA,2.76,2.99,0.677,2.83,-0.515,3.86,3.62,4.54,2.12,4.26,0.342,2.33,-1.21,-0.935,2.36,3.04,0.36,3.75,-0.327
CCTAGCAGGCCAATCGGGGTCACTCAAGGCTTGA,4.42,4.3,0.394,3.97,-0.646,4.79,2.8,3.72,0.796,2.75,2.04,3.14,-0.484,-1.21,3.42,6.01,1.7,6.08,0.0938
CGTCCAAGGTCAATGCAAGGTCAGTGAAAGCATT,7.23,5.69,4.1,5.16,1.06,5.79,4.73,5.14,2.05,3.82,3.53,4.28,0.246,0.606,5.89,6.14,2.19,6.91,2.02
CCGACGGGGGCAAGGTTACCATAACGCACAGCCA,3.14,3.01,0.301,4.21,3.34,3.96,2.74,3.36,1.37,2.84,1.63,2.94,2.07,2.52,1.9,2.63,0.67,3.36,0.881
